# Measurements from PubChem BioAssay AID588342 (National Center for Advancing Translational Sciences (NCATS), 2011).
# Screen size: about 360,000 compounds; about 25,000 (6.9%) were called active. A call without a number means that no potency is given here. Another 9% or so got no clear call; they are omitted. This is one part of a sample in which actives are shown more often than they occur. Calls come from the whole dose curve; as a rule, active = well fitted inhibition curve with a large enough effect; inconclusive = small, poorly fitted or top-dose-only effect; inactive = flat fitted curve, though single readings scatter.
# Biological target: Luciferin 4-monooxygenase (Photinus pyralis) (UniProt P08659)
# Assay: qHTS profiling assay for firefly luciferase inhibitor/activator using purifed enzyme and Km concentrations of substrates (counterscreen for miR-21 project); note: nearly all actives have a fitted effect of over 55% in size
# Conditions: purified FLuc, luminescence inhibition; series mostly up to 57.5 µM
# Method in brief: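 Purified P. pyralis luciferase, 10 nM final, with Km-level 10 uM D-luciferin and 10 uM ATP in 50 mM Tris acetate pH 7.5, 10 mM Mg acetate, 0.01% Tween-20, 0.05% BSA; 6-point qHTS titration about 60 µM downward; luminescence read.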
# Potency is the fitted concentration of half-maximal effect.
# Sequence of Luciferin 4-monooxygenase (Photinus pyralis) (P08659 whole entry, looked up): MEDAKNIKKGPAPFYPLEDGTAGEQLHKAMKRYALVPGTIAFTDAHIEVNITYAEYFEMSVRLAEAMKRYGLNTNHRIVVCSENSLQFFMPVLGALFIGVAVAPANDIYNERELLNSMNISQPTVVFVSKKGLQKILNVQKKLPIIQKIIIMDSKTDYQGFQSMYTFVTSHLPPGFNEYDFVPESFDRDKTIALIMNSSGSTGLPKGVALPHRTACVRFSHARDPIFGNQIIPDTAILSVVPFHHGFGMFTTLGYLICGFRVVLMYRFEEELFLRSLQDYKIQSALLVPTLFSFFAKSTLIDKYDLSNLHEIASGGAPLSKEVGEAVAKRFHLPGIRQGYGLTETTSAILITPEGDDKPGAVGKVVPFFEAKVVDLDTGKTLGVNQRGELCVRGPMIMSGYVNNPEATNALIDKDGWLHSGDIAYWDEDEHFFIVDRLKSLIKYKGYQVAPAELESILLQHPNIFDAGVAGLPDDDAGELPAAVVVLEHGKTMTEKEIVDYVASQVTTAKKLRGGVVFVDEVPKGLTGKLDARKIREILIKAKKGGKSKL
row,Structure (SMILES),Potency
1,Cc1ccc(-n2nc3ccc(NC(=O)/C=C/c4ccco4)cc3n2)cc1C,9.53 µM (active)
2,COc1ccc(CNC(=O)C(C)n2nc(C)c3c(C)n(-c4ccccc4)nc3c2=O)c(OC)c1 (stereo unspecified),inactive
3,Cc1cccc(NC(c2cccc(F)c2)c2ccc3ccc(C)nc3c2O)n1 (stereo unspecified),inactive
4,CCOc1ccc(NC(=O)COc2ccc(C(=O)N3CCC(C(N)=O)CC3)cc2OC)cc1,inactive
5,O=C(COC(=O)/C=C/c1ccc2c(c1)OCO2)NC1CCS(=O)(=O)C1 (stereo unspecified),inactive
6,Cc1cccc(N(C(=O)c2sc(C)nc2C)C(C(=O)NCC2CCCO2)c2ccccc2)c1 (stereo unspecified),inactive
7,O=C(Nc1ccc(-c2nnc(-c3ccccc3)o2)cc1)C1CCCO1 (stereo unspecified),3.38 µM (active)
8,CCCCc1nnc(NC(=O)CSc2nc(N)cc(=O)[nH]2)s1,inactive
9,Cc1ccc(C)c(N2CCN(C(=O)CCc3c(C)nc4c(c3C)c(=O)n(C)c(=O)n4C)CC2)c1,inactive
10,CCN1CCN(CCCNC(=O)c2cnn(-c3ccc(C)cc3C)c2C2CCN(C(=O)OC(C)(C)C)CC2)CC1,inactive
11,CCOC(=O)C1CCCN(C(=O)c2ccc3c(c2)sc2nc(-c4ccc(CC)cc4)cn23)C1 (stereo unspecified),inactive
12,COc1ccc2c(c1)C=C(C(=O)NCc1cc(Br)ccc1OC)CO2,inactive
13,O=Cc1c(Cl)cccc1Cl,inactive
14,CC1CCC(NS(=O)(=O)c2ccc3c(c2)CC(=O)N3)CC1 (stereo unspecified),inactive
15,CCOC(=O)c1c(NC(=O)/C=C/c2ccco2)sc(C)c1C,inactive
16,CCN(CC)S(=O)(=O)c1cc(C(=O)Nc2cc(S(=O)(=O)N3CCOCC3)ccc2N2CCCC2)ccc1F,inactive
17,NS(=O)(=O)c1ccc(-c2ccc(/C=C3\SC(=O)NC3=O)o2)cc1,13.5 µM (active)
18,Cc1ccc(S(=O)(=O)N(C)CC(=O)OCC(=O)Nc2ccccc2)cc1,inactive
19,CCOc1cccc(NC(=O)c2ccc(F)c(S(=O)(=O)N(CC)c3cccc(C)c3)c2)c1,inactive
20,CCc1nc(SCC(=O)NNC(=O)c2ccc(C)cc2)c2ccccc2n1,inactive
21,O=C(Nc1ccc(C(=O)O)c(O)c1)c1ccccc1,15.1 µM (active)
22,O=C(c1cc(-c2ccc(O)cc2)on1)N1CCCc2ccccc21,16.9 µM (active)
23,CCn1c(SCC(=O)c2ccc(Cl)s2)nnc1-c1cccs1,16.9 µM (active)
24,Cc1cc(=O)n2[nH]c(-c3sccc3-n3c(C)ccc3C)cc2n1,inactive
25,Cc1ccc(C(=O)NCCSc2c(C)[nH]c3ccccc23)cc1C,inactive
26,CN1CCN(Cc2c(C(=O)N3CCc4ccccc4C3)nc3ccc(Cl)cn23)CC1,inactive

row,Structure (SMILES),Potency
1,CSc1ccc(CCNC(=O)c2cnn(-c3ccccc3)c2-n2cccc2)cc1,inactive
2,COc1ccc(NC(=O)CN2CCCN(Cc3ccccc3)S2(=O)=O)cc1,inactive
3,COc1cccc(NC(=O)c2ccc(Cn3cc([N+](=O)[O-])cn3)o2)c1,inactive
4,COc1ccc(Cl)cc1NC(=O)COc1ccc2c(c1)OCO2,inactive
5,Cc1csc(NC(=S)Nc2cccc(Cl)c2)n1,4.78 µM (active)
6,CCOCCCNc1c(CC)c(C)c(C#N)c2nc3ccccc3n12,inactive
7,COc1ccccc1OCC(=O)Nc1nnc2n1CCS2,inactive
8,CC(C)c1csc(CN2CCC(CO)(Cc3ccccc3)CC2)n1,6.75 µM (active)
9,O=C(COC(=O)c1n[nH]c2ccccc12)NCc1ccccc1,inactive
10,Cc1cccc(NC(=O)CN2CCN(CC(=O)NCC3(N4CCCCC4)CCCCC3)CC2)c1C,inactive
11,CN1C(=O)c2cccc3c(N)ccc(c23)C1=O,inactive
12,COc1ccc(NC(=O)CCCNC(=O)Cn2cnc3sc4c(c3c2=O)CCCC4)cc1OC,inactive
13,C=CCn1c(=O)c(C(=O)NCc2ccc3c(c2)OCO3)c(O)c2ccccc21,inactive
14,CS(=O)(=O)Nc1ccccc1C(=O)OCC(=O)NC1CC1,inactive
15,COc1cc(C)c(C)cc1S(=O)(=O)N1CCCc2ccccc21,inactive
16,CC(C)(C)c1ccc(C(=O)NCCC(=O)NCc2ccco2)cc1,inactive
17,O=C(OC1CCOC1=O)c1ccc(-c2nc3ccccc3s2)s1 (stereo unspecified),0.19 µM (active)
18,COc1ccccc1Nc1ncnc2c1oc1ccccc12,13.5 µM (active)
19,CCOC(=O)c1ccc(CSc2nnc3cc(C)c4ccccc4n23)cc1,inactive
20,CCCc1ccc(OCc2ccc(C(=O)N/N=C/c3cccc([N+](=O)[O-])c3)o2)c(OC)c1,inactive
21,Cc1ccc(C(=O)COc2cccc(NC(=O)c3ccco3)c2)cc1,23.9 µM (active)
22,C/C(N)=C(/C#N)C(=O)COC(=O)c1cc(-c2cccc(Br)c2)nc2ccccc12,inactive
23,Cc1ccc(S(=O)(=O)Cc2cc(-c3ccc(Cl)cc3)no2)cc1,inactive
24,CCC(C)NC(=O)CCCc1ccccc1 (stereo unspecified),inactive
25,COc1ccc(C(=O)NNC(=S)NC(=O)c2ccccc2)cc1,inactive
26,Cc1ccnc(-n2sc3ccccc3c2=O)n1,9.53 µM (active)

row,Structure (SMILES),Potency
1,Cc1cccc(-n2ncc(C(=O)N3CCN(c4ccc(Cl)cc4)CC3)c2C2CCN(C(=O)OC(C)(C)C)CC2)c1,inactive
2,CCOC(=O)C1CCN(c2ccc(C(=O)O)cc2[N+](=O)[O-])CC1,inactive
3,Cc1cc(C)c(NC(=O)Cn2c(SCC(=O)NCc3ccccc3)nc3ccccc32)c(C)c1,inactive
4,CCCCN(C(=O)c1ccc2ccccc2c1)c1c(N)n(CCCC)c(=O)[nH]c1=O,inactive
5,Cc1ccc(N(CC(=O)NCc2ccc(Cl)cc2)S(=O)(=O)N(C)C)cc1,inactive
6,COc1ccc(N(C)C(=O)C2CCN(S(=O)(=O)c3cc(Br)cc4c3N(C(C)=O)CC4)CC2)cc1,inactive
7,CCN(CC)CCCNC(=O)c1cn(C)c2ccc(S(=O)(=O)N(C)C3CCCCC3)cc2c1=O,inactive
8,CCOc1ccc(S(=O)(=O)NCCC(=O)NCC2CCCO2)cc1 (stereo unspecified),inactive
9,CCCSc1nc2[nH]ncc2c(=O)[nH]1,inactive
10,CCC(C)Cn1c(O)cc2nn(-c3nc4ccccc4s3)c(=O)c-2c1C (stereo unspecified),0.301 µM (active)
11,Cc1cnc(NC(=O)C2CCCC2)s1,inactive
12,CCOC(=O)c1ccc(NC(=S)Nc2cc(C)cc(C)n2)cc1,inactive
13,Cc1ccc(CSc2ccc(S(=O)(=O)N3CCCCC3)cn2)cc1,inactive
14,Cc1ccc(NC(=O)Cn2nnc3sc4c(c3c2=O)CCC(C)C4)cc1 (stereo unspecified),inactive
15,CCCc1nnc(NC(=O)CCC(=O)NC2CC2)s1,inactive
16,CCOC(=O)c1sc(NC(=O)C2CSC3(C)CCC(=O)N23)nc1C (stereo unspecified),inactive
17,Clc1ccc(-n2nnnc2-c2cnc(-c3ccccn3)nc2-c2cccs2)cc1,inactive
18,COc1ccc(NC(=O)NC(C)c2c(-n3cccc3)sc(C)c2C)cc1OC (stereo unspecified),inactive
19,CCOc1ccccc1CNC(=O)c1ccc2c(c1)nc1n2CCC(C)C1 (stereo unspecified),inactive
20,O=C(Cc1ccc(Cl)cc1)NCC(c1cccs1)S(=O)(=O)c1ccc(Cl)cc1 (stereo unspecified),inactive
21,COc1cc(C(=O)Nc2ncccc2C)ccc1OCC(=O)N1CCOCC1,inactive
22,CCOc1cc(CNC(=O)c2sc3ncnc(N(C)C4CCCCC4)c3c2C)ccc1OC,inactive
23,CCCC(NCC(=O)Nc1ccccc1C(=O)NC1CC1)c1ccccc1 (stereo unspecified),inactive
24,O=C(CN1C(=O)COc2ccc(Cl)cc21)Nc1ccc(N2CCOCC2)cc1,inactive
25,COc1ccc(NC(=O)c2cc(-c3cc(OC)c(OC)c(OC)c3)nc3ccccc23)c(OC)c1,inactive
26,Brc1ccc(CN2CC[C@H]3C=CCc4cccc(c43)C2)cc1,inactive

row,Structure (SMILES),Potency
1,COc1cccc(N2C(=O)C3CCCN3C2c2ccc(F)cc2)c1 (stereo unspecified),inactive
2,CCc1cc(C(=O)c2ccc(OC)cc2)c(NC(=O)CN2CCN(C)CC2)s1,inactive
3,CCOC(=O)c1c(C)n(S(=O)(=O)c2ccc(C)cc2C)c2ccc(NS(=O)(=O)c3ccc(C)cc3C)cc12,inactive
4,CCOc1ccc(S(=O)(=O)c2cn(Cc3ccc(OC)cc3)c3ccc(F)cc3c2=O)cc1,inactive
5,COC(=O)CNS(=O)(=O)c1ccc(OC)cc1,inactive
6,Cc1ccc(Cl)cc1NC(=O)CSc1nc2ccccc2nc1Cc1ccccc1,inactive
7,COc1ccc(-c2cc(C(F)(F)F)nc(NCc3cccnc3)n2)cc1,inactive
8,Cc1nc2ccccc2c(=O)n1NC(=O)c1ccc(Cl)c([N+](=O)[O-])c1,inactive
9,COc1ccc(C)cc1Nc1nc2ccccc2c2nnc(C)n12,inactive
10,CCOC(=O)CSc1nnc(NC(=O)c2cccc(S(=O)(=O)N3CCCC3)c2)s1,23.9 µM (active)
11,Nc1ccccc1SC(C[N+](=O)[O-])c1ccccc1 (stereo unspecified),10.7 µM (active)
12,COc1ccc(/C=C2\SC(=O)N(CCC(=O)NCCCn3ccnc3)C2=O)cc1,13.5 µM (active)
13,CSc1oc(-c2cccs2)nc1S(=O)(=O)c1ccc(Br)cc1,inactive
14,COc1ccc(NC(=O)c2sccc2SCC#N)cc1,13.5 µM (active)
15,COc1cc2c(cc1OC)/C(=C/C(=O)c1ccc(NC(C)=O)cc1)NCC2,16.9 µM (active)
16,Cc1nc2ccc(S(=O)(=O)N(CC(=O)Nc3ccc(F)cc3)Cc3ccccc3)cc2s1,inactive
17,N#Cc1ccccc1NC(=O)c1cccc(COc2ccc(Cl)cc2Cl)c1,13.5 µM (active)
18,O=C(CSc1nnc(-c2ccncc2)o1)NCc1ccc(Cl)cc1,inactive
19,CCc1nc2ccccc2c(C(=O)OC2CCCCC2=O)c1C (stereo unspecified),inactive
20,COc1cc(OC)c(C(=O)NC2CCCCCC2)cc1OC,inactive
21,COc1ccc(N2C(=O)c3cccc4cccc(c34)C2=O)nn1,inactive
22,Cc1ccc2occ(/C=N/NC(=O)c3ccccc3C)c(=O)c2c1,inactive
23,CCCn1ccc2c(OCC(=O)NCc3ccc(F)cc3)cccc2c1=O,inactive
